Out of some 38,000 compounds screened, about 1,200 (3.2%) showed an effect of 50% or more. The median lay at about -58%. This excerpt belongs to a sample that is enriched for strong results.
Test system: Plasmodium falciparum
Experiment: Calibr Malaria Delayed Death Assay SOP
Type: functional, organism-based
Parameters: scale not given: in the data most compounds retested in dose-response had high values
Conditions: concentration 4.99e-06 (unit not given; other assays of the set use mol/L)

Row | Compound | Percent Effect [%]
1 | CC(C)c1nccc(CN2CCC(c3nc4ccccc4n3C)CC2)n1 | -101.6
2 | Cc1noc(C)c1CN1CCO[C@H]2CN(Cc3cccc(F)c3)C[C@H]21.O=C(O)C(F)(F)F.O=C(O)C(F)(F)F | -38.58
3 | Oc1cccc(CNCCC2CCCO2)c1 (configuration not stated) | -6.783
4 | CCOc1cccc(CNc2ccccc2C(F)(F)F)c1O | -100.4
5 | CN(Cc1ccoc1)C(=O)C1(Oc2ccc(Cl)cc2)CCNCC1 | 67.21
6 | O=C(CCNS(=O)(=O)c1ccccc1F)NCc1ccoc1 | -33.2
7 | c1cnc(-c2nc(C3CCOC3)no2)cn1 (configuration not stated) | -46.11
8 | Cc1cc(S(=O)(=O)N2CCCN3CCCC3C2)ccc1F (configuration not stated) | 67.89
9 | COc1cc(N2CC[C@@H]3O[C@@H](C(=O)NCCN(C)C)C[C@@H]32)ncn1 | -52.73
10 | O=C1CC(c2ccncc2)c2c(c(C(=O)O)cn2-c2ccccc2)N1 (configuration not stated) | -138.8
11 | COc1ccc(C(=O)C2CCCN(CCc3ccccc3)C2)c(OC)c1 (configuration not stated) | 71.36
12 | O=C(c1cc(C2CC2)[nH]n1)N1CCN(Cc2ccccc2)CC1 | -79.8
13 | Cc1ccccc1C1(CN)CCOCC1 | 37.02
14 | CC(NCc1ccc(OCC(N)=O)cc1)c1ccc(Cl)cc1.Cl (configuration not stated) | 12.76
15 | CCc1[nH]c2c(CNc3cncc(C(=O)OC)n3)cc(C)cc2c1C | -28.2
16 | CCN(CC1CN(Cc2nc(C3CC3)no2)CCO1)c1cccnn1 (configuration not stated) | 72.53
17 | CN1CCC(NCC2(O)CCCN(Cc3ccccc3F)C2=O)CC1 (configuration not stated) | 4.135
18 | O=C(O)C(F)(F)F.O=C(c1cccs1)N1CC[C@@H]2CN(C3CCOCC3)CCO[C@@H]2C1 | -28.53
19 | Cc1ccc(CN2CCCC3(CCN(Cc4ccoc4)CC3)C2)cc1.O=C(O)C(F)(F)F.O=C(O)C(F)(F)F | 79.2
20 | COCCN1CCC(NCc2cccnc2)C1 (configuration not stated) | -54.93
21 | CCn1cc(C(=O)NCc2cccnc2N(C)Cc2ccccc2)cn1 | -74.6
22 | COc1ccc(OC)c(NC(=O)c2cc3c([nH]c2=O)CCCC3=O)c1 | -53.3

Row | Compound | Percent Effect [%]
23 | CN(C)c1cc(C(=O)NCc2cccnc2-n2cncn2)ccn1 | -24.53
24 | CCc1ncc2c(n1)CN(Cc1nc(-c3cccs3)no1)CC2 | -24.12
25 | O=C(c1cc(F)cc2[nH]cnc12)N1CCCCC1Cn1cccn1 (configuration not stated) | -30.08
26 | Cc1oncc1C(=O)N1CCC2(CCN(Cc3cccnc3)C2=O)C1.O=C(O)C(F)(F)F (configuration not stated) | -151.7
27 | CC(C)c1nsc(N2CCC(OCCN3CCOCC3)CC2)n1 | -47.66
28 | CC1CN(CC(=O)NCc2ccc(F)cc2)CCN1c1nccs1 (configuration not stated) | -59.43
29 | CN(c1ncccc1CNCc1ncc[nH]1)C1CCCCC1 | 37.42
30 | N#Cc1c(CN2CCCC2Cn2cccn2)cn2ccccc12 (configuration not stated) | -64.03
31 | Cc1noc(CN(C)CC2CCN(CCO)CC2)n1 | -70.26
32 | COc1cccc(CNCc2ccccc2Cl)c1O | 76.29
33 | Nc1cc(N2CCCC(COc3ccc(F)cc3)C2)ncn1 (configuration not stated) | -4.598
34 | CCS(=O)(=O)c1cccc(C(=O)Nc2cccc3c2C(=O)N(C)C3=O)c1 | -74.2
35 | Cc1ccc(C)c(S(=O)(=O)NC(=O)c2cccc3c2OCCO3)c1 | -117.7
36 | OCC1(Cc2cccc(Cl)c2)CCCN(c2ncccn2)C1 (configuration not stated) | -87.85
37 | COc1ccc2c(c1)C1(CCNCC1)CC2NC1CC1.Cl.Cl (configuration not stated) | -4.171
38 | COCCNC(=O)Cn1cc(NC(=O)c2cccc(Cl)c2Cl)cn1 | -59.07
39 | CN1CC(=O)N(c2ccccc2)CC12CCN(C(=O)CC1CC1)C2.O=C(O)C(F)(F)F (configuration not stated) | -38.66
40 | CCN(CC)CCNS(=O)(=O)c1cccc(CSC)c1 | 83.08
41 | CC(C)N1C[C@@H](CO)[C@H](c2ccccc2)S1(=O)=O | -2.146
42 | CC1(C)CC(=O)c2cnc3nc(N4CCCCC4)nc(O)c3c2C1 | -100.7
43 | COCC1CCN(C(=O)c2cn(Cc3ccccc3F)nn2)CC1 | -60.58
44 | CSCC[C@@H](CO)NC(=O)c1sc(-c2ccc(Cl)cc2)nc1C | -102.9

Row | Compound | Percent Effect [%]
45 | Cc1ccc(CN(CCN(C)C)C(=O)Cc2cn3ccccc3n2)o1 | -71.99
46 | CN(Cc1ccncc1)C1COC2(CCN(Cc3ccccn3)CC2)C1.O=C(O)C(F)(F)F.O=C(O)C(F)(F)F.O=C(O)C(F)(F)F.O=C(O)C(F)(F)F (configuration not stated) | -49.62
47 | O=C(c1ccc(F)c(F)c1)N1CCC[C@]2(C[C@@H](OCC3CC3)CO2)C1 | -0.7044
48 | O=C(c1cccc(CNS(=O)(=O)c2ccccc2F)c1)N1CCCC1 | -96.06
49 | O=C(Cc1ccccn1)N1CCc2ncnc(NC3CCC3)c2CC1.O=C(O)C(F)(F)F | -99.33
50 | CC1CCN(C(=O)CN(Cc2ccco2)C2CC2)CC1 | -121
51 | c1ccc(Oc2nccc3occc23)c(CN2CCCCC2)c1 | 71.51
52 | CCN1CCC(N2C[C@@H](C(=O)O)[C@H](c3cccc(OC)c3)C2)CC1 | -103.5
53 | CS(=O)(=O)CCCNc1cccc(COC2CCCCC2)c1 | -119.3
54 | CN1CCc2nc3c(c(N)c2C1)CCCN3C | -6.547
55 | COCCn1ccnc1CN1CCc2[nH]cnc2C1c1ccccn1 (configuration not stated) | -16.31
56 | O=C(O)C(F)(F)F.O=C(O)C(F)(F)F.O=C(O)[C@]12CCCN(Cc3ccsc3)C[C@H]1CN(c1ccccn1)C2 | -252.9
57 | O=C(CNC(=O)C1CC1)Nc1c(F)cccc1Oc1ccccc1 | -53.44
58 | Cc1nc(C)n(CC2CCCN2Cc2ccn(-c3ccccc3)n2)n1 (configuration not stated) | -118.1
59 | Cc1cc(=O)n2nc(Oc3cccc(I)c3)sc2n1 | 55.78
60 | CCC(c1ccccc1)N1CCN(CCO)CC1 (configuration not stated) | -35.6
61 | O=C(NCCc1ccccc1)NCCN1CCC(c2cccs2)CC1 | 76.7
62 | COCC(C)NC(=O)CN1CCC(CO)CC1 (configuration not stated) | -50.48
63 | CCc1nc(CN2CCCN(C(=O)c3ccco3)CC2)cs1 | -4.304
64 | O=C(C1CCC1)N1CCC(C(=O)N2CCC(c3ccc(F)cc3)C2)CC1 (configuration not stated) | -81.93
65 | Cc1nc(N2CCCC2)nc2c1CCN(Cc1nccn1C)CC2.O=C(O)C(F)(F)F | -65.41
66 | CC(O)CNc1nc(-c2cccnc2)nc2c1CCC2 (configuration not stated) | -47.48

Row | Compound | Percent Effect [%]
67 | CN1CCN(S(=O)(=O)NCC2COc3ccccc3C2)CC1 (configuration not stated) | -15.69
68 | Cn1nccc1C(=O)N1CCCC2(CCN(c3ccsc3)C2=O)C1 (configuration not stated) | -40.86
69 | Cc1ccccc1SCC(=O)NC1CCC(O)CC1 (configuration not stated) | -39.35
70 | Cc1csc(CNC(=O)NCC2(c3ccc4c(c3)OCO4)CC2)n1 | -58.48
71 | CCc1nc(NCC2CCCN(C(=O)C3CC3)C2)c2cnn(C)c2n1 (configuration not stated) | -178
72 | CC(=O)c1ccc(Nc2nc(N)nc3c2nc(C)n3C)cc1 | -204.1
73 | CCOCC1CN(S(=O)(=O)C2CC2)Cc2ncn(CC3CC3)c21 (configuration not stated) | -12.84
74 | O=C(CCc1ccccc1)NCC1CCN(Cc2cccs2)CC1 | -10.35
75 | CC(NC(=O)N1CCN(c2cccs2)CC1)c1ccc(C#N)cc1 (configuration not stated) | 61
76 | CC(C)Oc1cccc(CC(=O)NC2CCN(CC(N)=O)CC2)c1 | -80.49
77 | Cl.Cl.NCC1[C@H]2CN(CCc3ccccc3)C[C@@H]12 (some centres not stated) | 86.43
78 | COCC[C@]1(O)CCN(Cc2nc(C(C)C)cs2)C[C@H]1C | -100.7
79 | O=C(Cn1cc(C2CC2)nn1)N(Cc1ccco1)Cc1cccs1 | -76.11
80 | Clc1ccccc1C1(c2ccnc(C3CC3)n2)CCNCC1 | 72.39
81 | CCc1nc(C2CCCN2CC(=O)Nc2cc(C)nn2C)no1 (configuration not stated) | -146.1
82 | CC(C)N1CCC2(CC1)C(=O)N(c1cccnc1)c1ccc(F)cc12.Cl | 64.31
83 | Cc1nn(C)c(C)c1CCC(=O)N1CCc2sccc2C1 | -11.91
84 | Cc1nc(CN2CCCC(N(C)Cc3cnn(C)c3)C2)no1 (configuration not stated) | -49.27
85 | COc1cccc(CNc2ccc(F)c(Cl)c2)c1O | -125.4
86 | COc1c(CNC2CCN(c3ncccn3)CC2)c(C)nn1C | -45.93
87 | Cn1nccc1NC(=O)c1cccc(CN2C[C@H]3CC[C@@H](C2)N3)c1 | -132.7
